Source: PubChem BioAssay (EPA / NIEHS)
Results filed as inconclusive are left out. Activity calls are given as the source filed them. The calls were made as follows, unless noted: active = hit-call score of the fitted dose curve at least 0.9, where 1 is the maximum; inconclusive = response in the unintended direction; inactive = score below 0.9.

Legend:
[1] = test system: Thyroperoxidase (TPO), gene 445522; test: CCTE_Simmons_GUA_TPO: CCTE's Guaiacol Assay for Thyroperoxidase (TPO) Inhibition, Simmons Lab (AID 2283750)
In short: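 Porcine thyroid microsomes (25 ug) in 200mM potassium phosphate, preincubated 30 s at 37C with compound (8 concentrations, 5 nM–87.5 uM) and 35mM guaiacol; 1mM H2O2 starts reaction. Absorbance change at 450nm over first 80 s; loss of signal versus DMSO, three replicates.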

[2] = ArunA_CellTiter_hNC: Viability Assessment in the ArunA Biomedical's Oris Neural Crest (hNC) Cell Migration Assay (AID 2283752)
In short: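 Viability of embryonic neural crest stem cells from the H9 line is scored 72 h after dosing, with DMSO as negative control and baseline. A drop in CellTiter Aqueous One signal indicates cytotoxicity.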

[3] = ArunA_CellTiter_hNP: Viability Assessment in the ArunA Biomedical's Oris Neural Crest (hNC) Cell Migration Assay (AID 2283753)
In short: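 H9-derived hNP1 neuroprogenitors, 60,000/well on Matrigel, cultured 16 h, then 72 h chemical exposure in test medium. Cell titer via CellTiter Aqueous One; positive-direction fit vs DMSO.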

[4] = read-out: Cytochrome P450 2B6 (Homo sapiens) (UniProt P20813); test: CLD_CYP2B6_48hr: CellzDirect (CLD) Gene Expression Assay for xenobiotic metabolism (CYP2B6) at 48 hours (AID 2283699);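 also: actives raise transcript level above DMSO so potency reflects induction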
In short: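 Primary human hepatocytes dosed daily for two days over multiple concentrations, 0.2% DMSO vehicle; CYP2B6 mRNA quantified at 48 h by qNPA chemiluminescence. Induction fitted as gain of signal versus DMSO; cytotoxicity annotated by morphology.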

[5] = read-out: xenobiotic metabolism (CYP1A2), CYP1A2 (gene 1544); test: CLD_CYP1A2_48hr: CellzDirect (CLD) Gene Expression Assay for xenobiotic metabolism (CYP1A2) at 48 hours (AID 2283703)
In short: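 Primary human hepatocytes from two donor preparations were dosed daily for two days at multiple concentrations in 0.2% DMSO vehicle. CYP1A2 mRNA was measured at 48 hours by chemiluminescent quantitative nuclease protection assay, with gain of signal fitted versus DMSO and cytotoxicity annotated from morphology.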

[6] = read-out: glucuronosyltransferase (UGT1A1), UGT1A1 (gene 54658); test: CLD_UGT1A1_48hr: CellzDirect (CLD) Gene Expression Assay for glucuronosyltransferase (UGT1A1) at 48 hours (AID 2283709);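 also: actives increase expression relative to DMSO so potency refers to induction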
In short: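 Human primary hepatocytes dosed daily for two days (0.2% DMSO vehicle), harvested at 48 h. UGT1A1 mRNA induction measured by quantitative nuclease protection assay with chemiluminescence; gain of signal versus DMSO; cytotoxicity flagged from morphology.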

[7] = read-out: sulfotransferase (SULT2A), SULT2A1 (gene 6822); test: CLD_SULT2A_48hr: CellzDirect (CLD) Gene Expression Assay for sulfotransferase (SULT2A) at 48 hours (AID 2283710);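 also: hits raise SULT2A1 transcript above the 0.2% DMSO vehicle baseline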
In short: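 Primary human hepatocytes (two donor preparations) dosed daily for two days with chemicals at multiple concentrations, vehicle 0.2% DMSO; SULT2A1 mRNA induction at 48 h by quantitative nuclease protection assay, chemiluminescent read-out, fitted for gain of signal versus DMSO.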

[8] = CEETOX_H295R_MTT_cell_viability: Viability Assessment in the CeeTox HT-H295R MTT Assay (AID 2283718; active = hit-call score of the fitted dose curve at least 0.9, where 1 is the maximum; inactive = score below 0.9)
In short: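 MTT reduction (0.5 mg/ml, 4 h at 37 C; absorbance at 570 and 650 nm) gave viability as background-corrected percent change versus controls. H295R cells had 48 h forskolin (10 uM) prestimulation, then 48 h chemical exposure at 0.1% DMSO.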

[9] = Tanguay_ZF_120hpf_ActivityScore_legacy: (Legacy) Oregon State University Tanguay Lab 120 Hour Post-fertilization zebrafish Assay Score for Activity (AID 2283742);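 as to AC50: dechorionated Tropical 5D wild-type zebrafish embryos held singly per well; static exposure from 6 hpf until 120 hpf at 28 °C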
In short: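 Embryos are staged, enzymatically dechorionated at 4 hpf, placed individually at 6 hpf, then held in test chemical (0.64% DMSO) at 28C until 120 hpf. Mortality and malformations are scored by brightfield, with non-mortality endpoints skipped for dead embryos.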

[10] = read-out: Cytochrome P450 2C19 (Homo sapiens) (UniProt P33261); test: CLD_CYP2C19_48hr: CellzDirect (CLD) Gene Expression Assay for xenobiotic metabolism (CYP2C19) at 48 hours (AID 2283700);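 also: fitted upward so actives raise CYP2C19 mRNA above the 0.2% DMSO vehicle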
In short: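 Primary human hepatocytes (two donor preparations) dosed daily for two days, harvested at 48 h; CYP2C19 mRNA induction measured by qNPA chemiluminescence. Gain-of-signal fitted relative to 0.2% DMSO vehicle as baseline.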

[11] = read-out: alkyl and aryl transferase (GSTA2), GSTA2 (gene 2939); test: CLD_GSTA2_48hr: CellzDirect (CLD) Gene Expression Assay for alkyl and aryl transferase (GSTA2) at 48 hours (AID 2283708);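 also: active means mRNA induction above DMSO vehicle baseline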
In short: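 Primary human hepatocytes dosed daily for two days (0.2% DMSO vehicle), harvested at 48 h. GSTA2 mRNA induction measured by quantitative nuclease protection assay with chemiluminescent imaging, fitted for gain of signal relative to DMSO.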

[12] = read-out: xenobiotic metabolism (CYP1A1), CYP1A1 (gene 1543); test: CLD_CYP1A1_48hr: CellzDirect (CLD) Gene Expression Assay for xenobiotic metabolism (CYP1A1) at 48 hours (AID 2283705)
In short: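 Primary human hepatocytes from two donors dosed daily for two days at multiple concentrations, 0.2% DMSO vehicle; CYP1A1 mRNA induction at 48 h by qNPA chemiluminescence. Cytotoxicity noted by phase-contrast morphology.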

[13] = STM_H9_OrnithineISnorm_perc: Stemina devTOX quickPredict H9 human embryonic stem cell (hESC)-based Assay for Ornithine (ORN) Metabolite Biomarker, Normalized (AID 2283712; active = hit-call score of the fitted dose curve at least 0.9, where 1 is the maximum; inactive = score below 0.9;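 also: ornithine released into spent medium during last day measured by mass spectrometry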)
In short: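 Cells: undifferentiated H9 hESC. Dosing: 72 h, media replaced every 24 h. Sample: final 24-h conditioned media, 40% acetonitrile. Read: UPLC-HRMS ornithine area vs 13C standard, % DMSO control.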

[14] = STM_H9_CystineISnorm_perc: Stemina devTOX quickPredict H9 human embryonic stem cell (hESC)-based Assay for Cystine (CYSS) Metabolite Biomarker, Normalized (AID 2283713; active = hit-call score of the fitted dose curve at least 0.9, where 1 is the maximum; inactive = score below 0.9)
In short: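 Secreted cystine was measured by UPLC-HRMS in H9 hESC medium after 72h compound exposure with 24-hourly replenishment. Values are standard-normalized areas relative to 0.1% DMSO.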

[15] = STM_H9_OrnCyssISnorm_ratio: Stemina devTOX quickPredict H9 human embryonic stem cell (hESC)-based Assay for Ornithine (ORN):Cystine (CYSS) Ratio (AID 2283714)
In short: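 Steps: H9 hESCs in pluripotent state dosed 72h, medium plus compound renewed every 24h; conditioned medium from the final 24h deproteinized in 40% acetonitrile; ORN and CYSS quantified by UPLC-HRMS with C13 spike-ins; ratio relative to vehicle.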

[16] = read-out: organic anion transporter (SLCO1B1), SLCO1B1 (gene 10599); test: CLD_SLCO1B1_48hr: CellzDirect (CLD) Gene Expression Assay for organic anion transporter (SLCO1B1) at 48 hours (AID 2283707)
In short: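 Primary human hepatocytes from two donor preparations dosed daily for two days with multiple concentrations, 0.2% DMSO vehicle. SLCO1B1 mRNA at 48 h by quantitative nuclease protection assay, chemiluminescence; gain-of-signal fitted versus DMSO.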

[17] = read-out: HMG-CoA synthase (HMGCS2), HMGCS2 (gene 3158); test: CLD_HMGCS2_48hr: CellzDirect (CLD) Gene Expression Assay for HMG-CoA synthase (HMGCS2) at 48 hours (AID 2283711)
In short: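 Primary human hepatocytes from two donors dosed daily for two days, 0.2% DMSO vehicle. HMGCS2 mRNA measured 48 h after dosing by quantitative nuclease protection assay with chemiluminescent read-out; induction fitted relative to DMSO, cytotoxicity flagged by microscopy.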

Measured: AC50

Cytochrome P450 2C19 (Homo sapiens), sequence (P33261 whole entry, looked up): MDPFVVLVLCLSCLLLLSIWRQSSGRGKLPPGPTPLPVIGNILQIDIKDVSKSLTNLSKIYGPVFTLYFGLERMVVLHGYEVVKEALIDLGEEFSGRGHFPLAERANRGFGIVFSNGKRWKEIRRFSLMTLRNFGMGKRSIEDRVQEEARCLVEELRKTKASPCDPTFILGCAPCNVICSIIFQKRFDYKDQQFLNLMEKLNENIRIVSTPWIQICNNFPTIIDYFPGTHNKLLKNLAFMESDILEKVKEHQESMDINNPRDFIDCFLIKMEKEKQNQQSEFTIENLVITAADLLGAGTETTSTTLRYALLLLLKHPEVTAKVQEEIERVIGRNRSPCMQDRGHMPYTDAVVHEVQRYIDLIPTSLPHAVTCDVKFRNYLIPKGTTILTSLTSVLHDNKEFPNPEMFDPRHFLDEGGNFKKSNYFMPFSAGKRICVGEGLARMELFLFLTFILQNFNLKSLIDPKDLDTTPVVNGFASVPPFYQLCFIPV

COP(=O)(NC(C)=O)SC (stereo unspecified)
inactive: [1]

O=[N+]([O-])c1cc(C(F)(F)F)c(Cl)c([N+](=O)[O-])c1Nc1ncc(C(F)(F)F)cc1Cl
inactive: [2] | [3]

CN(C)[C@@H]1C(=O)C(C(N)=O)=C(O)[C@@]2(O)C(=O)C3=C(O)c4c(O)cccc4[C@@](C)(O)[C@H]3[C@H](O)[C@@H]12
active: [3] 4.16 µM

CCOC(=O)COc1cc(-c2nn(C)c(OC(F)F)c2Cl)c(F)cc1Cl
inactive: [5] | [7] | [8] | [9]
active: [4] 13.5 µM | [6] 6.18 µM

CNC(=O)ON=C(C)SC
inactive: [10] | [5] | [11] | [6] | [7] | [8] | [9]

CCOP(=S)(OCC)Oc1cc(C)nc(C(C)C)n1
active: [4] 1.89 µM | [5] 2.77 µM | [12] 4.2 µM | [13] 79.1 µM | [14] 73.3 µM | [15] 75.2 µM
inactive: [11] | [6] | [7] | [8] | [9]

CCC(CC)Nc1c([N+](=O)[O-])cc(C)c(C)c1[N+](=O)[O-]
active: [4] 6.23 µM | [5] 9.85 µM
inactive: [16] | [11] | [6] | [7] | [9]

CC(Oc1cccc(Cl)c1)C(=O)O (stereo unspecified)
inactive: [10] | [5] | [16] | [6] | [9]

CCC(=NOC/C=C/Cl)C1=C(O)CC(C2CCOCC2)CC1=O (stereo unspecified)
inactive: [4] | [5] | [16] | [11] | [6] | [14] | [9]
active: [13] 0.0699 µM

CC[C@H](C)[C@H]1O[C@]2(C=C[C@@H]1C)C[C@@H]1C[C@@H](C/C=C(\C)[C@@H](O[C@H]3C[C@H](OC)[C@@H](O[C@H]4C[C@H](OC)[C@@H](NC)[C@H](C)O4)[C@H](C)O3)[C@@H](C)/C=C/C=C3\CO[C@@H]4[C@H](O)C(C)=C[C@@H](C(=O)O1)[C@]34O)O2
active: [7] 2 µM | [9] 1.49 µM
inactive: [16] | [17]

CN(C)C(=O)Nc1cccc(C(F)(F)F)c1
active: [4] 3.69 µM | [5] 1.96 µM
inactive: [16] | [6] | [7] | [17] | [13] | [14] | [15] | [8] | [9]

COc1ccc(C(=CC(=O)N2CCOCC2)c2ccc(Cl)cc2)cc1OC
inactive: [6] | [7] | [14] | [15] | [8]
active: [4] 3.59 µM | [11] 32.2 µM | [13] 0.119 µM | [9] 42.9 µM

CCC(=O)Nc1ccc(Cl)c(Cl)c1
active: [4] 0.92 µM | [5] 4.67 µM
inactive: [6] | [8] | [9]

N#CSCSC#N
inactive: [5] | [11] | [7] | [17]
active: [12] 7.26 µM | [13] 20.5 µM | [14] 7.75 µM | [15] 14.2 µM | [9] 17.9 µM

COP(=O)(OC)SCn1c(=O)oc2cc(Cl)cnc21
inactive: [5] | [11] | [6] | [7] | [17] | [9]

S=C1NCCN1
inactive: [10] | [16] | [11] | [6] | [13] | [14] | [9] | [2] | [3]

CCc1cnc(C2=NC(C)(C(C)C)C(=O)N2)c(C(=O)O)c1 (stereo unspecified)
inactive: [10] | [5] | [16] | [11] | [6] | [7] | [17] | [9]

CON=C(C(=O)OC)c1ccccc1CON=C(C)c1cccc(C(F)(F)F)c1
active: [12] 20 µM
inactive: [4] | [5] | [11] | [6] | [7] | [13] | [14] | [9]

CCCSP(=O)(OCC)SCCC
active: [4] 3.82 µM
inactive: [5] | [16] | [6] | [7] | [17] | [8] | [9]

CNc1cnn(-c2cccc(C(F)(F)F)c2)c(=O)c1Cl
inactive: [6] | [7] | [13] | [14] | [15] | [8] | [9]
active: [4] 3.19 µM | [5] 5.39 µM | [12] 5.37 µM
